The target of the first experiment is PUM1 PUF domain R5-WHG (Homo sapiens, UniProt Q14671 828-1176, C1007W;R1008H;Q1011G). The experiment in a line: yeast three-hybrid, YBZ-1, SC-Leu-His + 0.5 mM 3-AT, 4 days. Conditions: tags: N-Gal4 AD-HA kept; label: inside an RPR1-promoter hybrid RNA with tandem MS2 sites; ssRNA. A digest of the protocol:
(§1)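 Matching RNA elements and Pumilio-1 PUF domain libraries, randomized at the three base-contacting residues of every repeat, were co-expressed from a centromeric plasmid in strain YBZ-1 (LexA–MS2 coat fusion, HIS3 reporter). The repeat regions were PCR-amplified and Illumina-sequenced from cells grown four days on SC-Leu (input) or SC-Leu-His + 0.5 mM 3-AT (selection). The interaction score is the log change in variant frequency from input to selection. It is computed in log2, with a pseudocount of 1 for absent variants.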
In the case of “GGCUAGAACUAGUGGAUCCCCCGGCGCCCGGCGGCUCGAGCCCGGGUAAGUGUGAAUAGUCUGCAUGCCGCCGGGCGCCAUGCCUGCAGGUCGACUCUAGAAAACAUG”, the binding signal was 2.58 log2 enrichment (interaction score). With “GGCUAGAACUAGUGGAUCCCCCGGCGCCCGGCGGCUCGAGCCCGGGUAAGUGUUAAUAGUCUGCAUGCCGCCGGGCGCCAUGCCUGCAGGUCGACUCUAGAAAACAUG”, the binding signal was 4.56 log2 enrichment (interaction score).

Regarding “GGCUAGAACUAGUGGAUCCCCCGGCGCCCGGCGGCUCGAGCCCGGGUAAGUGUCAAUAGUCUGCAUGCCGCCGGGCGCCAUGCCUGCAGGUCGACUCUAGAAAACAUG”, the binding signal was 2.14 log2 enrichment (interaction score).

A further experiment concerns the target PUM1 PUF domain R3-GRA (Homo sapiens, UniProt Q14671 828-1176, C935G;Q939A). The experiment is described as above. The settings on record: tags: N-Gal4 AD-HA kept; label: inside an RPR1-promoter hybrid RNA with tandem MS2 sites; ssRNA. A digest of the protocol:
as §1
“GGCUAGAACUAGUGGAUCCCCCGGCGCCCGGCGGCUCGAGCCCGGGUAAGUGUAAAUAGUCUGCAUGCCGCCGGGCGCCAUGCCUGCAGGUCGACUCUAGAAAACAUG”: the binding signal was 2.35 log2 enrichment (interaction score). Still for that read-out and setting: then “GGCUAGAACUAGUGGAUCCCCCGGCGCCCGGCGGCUCGAGCCCGGGUAAGUGUAAGUAGUCUGCAUGCCGCCGGGCGCCAUGCCUGCAGGUCGACUCUAGAAAACAUG”, with 1.12 log2 enrichment (interaction score); and “GGCUAGAACUAGUGGAUCCCCCGGCGCCCGGCGGCUCGAGCCCGGGUAAGUGUAAUUAGUCUGCAUGCCGCCGGGCGCCAUGCCUGCAGGUCGACUCUAGAAAACAUG”, with 0.97 log2 enrichment (interaction score).

The next experiment has as its target PUM1 PUF domain R5-GRH (Homo sapiens, UniProt Q14671 828-1176, C1007G;Q1011H). Described as above. The settings on record: tags: N-Gal4 AD-HA kept; label: inside an RPR1-promoter hybrid RNA with tandem MS2 sites; ssRNA. The method, boiled down:
as §1
With “GGCUAGAACUAGUGGAUCCCCCGGCGCCCGGCGGCUCGAGCCCGGGUAAGUGUAAAUAGUCUGCAUGCCGCCGGGCGCCAUGCCUGCAGGUCGACUCUAGAAAACAUG”, the binding signal was 3.97 log2 enrichment (interaction score). The same measure, in the same setting: then “GGCUAGAACUAGUGGAUCCCCCGGCGCCCGGCGGCUCGAGCCCGGGUAAGUGUUAAUAGUCUGCAUGCCGCCGGGCGCCAUGCCUGCAGGUCGACUCUAGAAAACAUG”, with 4.85 log2 enrichment (interaction score). Still for that read-out and setting: then “GGCUAGAACUAGUGGAUCCCCCGGCGCCCGGCGGCUCGAGCCCGGGUAAGUGUCAAUAGUCUGCAUGCCGCCGGGCGCCAUGCCUGCAGGUCGACUCUAGAAAACAUG”, with 2.47 log2 enrichment (interaction score).

(Values after publication PMC8384837, “Expanding the binding specificity for RNA recognition by a PUF domain”.)
